Screening data from PubChem BioAssay.
Tau fibril FP: blocks human tau fibril formation measured by polarization; Potency, µM (doses to about 57.7 µM), for inactives: top-dose activity, negative = inhibition, actives largely listed as inhibitors; P10636; 0.39% of 280,000 active; K18 P301L tau heparin fibrillization, Alexa594 FP, 6 h; AID 1468; also: potency is read from the fitted curve at half-maximal effect; nearly all actives have a fitted effect of over 55% in size
Target sequence (P10636 561-689 P618L limits assumed): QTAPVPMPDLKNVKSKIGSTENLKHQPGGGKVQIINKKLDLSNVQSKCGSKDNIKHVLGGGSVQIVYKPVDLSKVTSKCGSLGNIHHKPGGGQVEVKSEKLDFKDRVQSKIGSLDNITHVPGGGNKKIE
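Read-out: fluorescence polarization of Alexa 594-labeled tau (0.24 uM), 555 nm excitation, 632 nm emission. Mixtures held 15 uM unlabeled K18 P301L, compound and 20 uM heparin, pH 7 acetate buffer, incubated 6 hr at 37 C.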
Tau fluor counter: counter-screen for tau fibril formation inhibitors; tau K18 P301L Alexa594 fluorescence, heparin fibrillization; 0.93% of 280,000 active; Potency, µM (series often up to 57.7 µM), without a hit: at the highest dose activity change, negative = decrease; also: potency is read from the fitted curve at half-maximal effect; nearly all actives have a fitted effect of over 55% in size
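Human tau K18 P301L (15 uM unlabeled, 0.24 uM Alexa 594-labeled) in 100 mM sodium acetate pH 7 with 20 uM heparin, 6 hr at 37 C. ThT 30 uM added, 1 hr ambient; Alexa 594 FP and total fluorescence read at 555/632 nm.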
Coupling enz: counter-screen for Giardia aldolase inhibitors: coupling enzyme system. activity change, negative = inhibition, % at 58.2 µM, hits read low. 0.67% of 290,000 active. AID 2472. coupling enzyme system counterscreen, AmpLite Red fluorescence; in the data active = activity change below about -30%
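Counterscreen of the coupled detection system alone, without aldolase: glyceraldehyde-3-phosphate coupling enzymes plus AmpLite Red readout. Compounds at 57.5 uM final, 10 min RT preincubation, 20 min RT reaction, fluorescence 525/598 nm.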
Tau fibril ThT: tau fibrillization inhibition (ThT binding). P10636. recombinant tau K18 P301L (four-repeat tau fragment), heparin-induced fibrillization, ThT fluorescence. Potency, µM (titrated, usually from 57.4 µM), for inactives: top-dose activity, negative = inhibition, actives largely listed as inhibitors. 2.1% of 270,000 active; also: potency is read from the fitted curve at half-maximal effect; nearly all actives have a fitted effect of over 55% in size
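Heparin-induced (20 uM) aggregation of recombinant human K18 P301L tau, 15 uM unlabeled with 0.24 uM labeled, pH 7 acetate buffer, 6 hr at 37 C with compound. Fibrils quantified by 30 uM ThT fluorescence after 1 hr ambient incubation.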
Starred values were filed as active, the others as inactive; ? = inconclusive; · = no result shown; ! = not active in a repeat; [ ] = another dose, or the depositor's remark. In the library only some 2.7% were active in any assay of this set; here they are far more common. Unless noted, calls follow the shape of the dose curve; as a rule, active = well fitted curve in the direction sought with a large enough effect; inconclusive = small, poorly fitted or top-dose-only effect, or another doubt; inactive = no such curve, though single readings can be large; an effect the other way counts as inactive or inconclusive. % is scaled to controls: 0 for no effect and ±100 for the full control effect.

SMILES | Tau fibril FP | Tau fluor counter | Coupling enz | Tau fibril ThT
N#Cc1ccc(N=c2ssnc2Cl)cc1 | ? | -17% | 4 | 20µM*
c1ccc2c(c1)Nc1cc3ccccc3cc1S2 | ? | ? | -13 | 2.2µM*
Oc1ccc(/C=N/N(Cc2ccccc2)c2ccccc2)c(O)c1O | ? | 28µM*[quencher] | -28 | 28µM*
Cc1ccc(Cc2cnc(NC(=O)c3ccc4c(c3)CC(c3ccccc3)OC4=O)s2)cc1 (stereo not drawn) | -10% | -14% | · | -8%
COC(=O)CCCC1=CC2=CC(=O)C(C)(OC(=O)c3cccs3)C(=O)C2=CN1CCc1c[nH]c2ccccc12 (stereo not drawn) | 5%[11.6 µM] | -10%[11.6 µM] | -36*! | ?
FC(F)(F)c1ccccc1-c1ccc2ncnc(NC3CC3)c2c1 | · | · | -4 | ·
O=C1S/C(=C/c2ccc(N3CCOCC3)o2)C(=O)N1Cc1ccc(F)cc1 | 6% | -9% | · | ?
Cc1nc(COC(=O)c2cc(O)c3ccccc3c2O)cs1 | ? | ? | -25 | 25µM*
COC(=O)c1ccc(CN2C(=O)C(C)N(C(=O)c3c(F)cccc3F)c3ccccc32)cc1 (stereo not drawn) | · | · | -3 | ·
O=S(=O)(c1ccccc1)c1nc(Nc2cccc(O)c2)sc1Cl | 1% | ? | 0 | -7%
Cc1ccc(-n2c(O)c(/C=N/Nc3ccc(S(=O)(=O)N4CCOCC4)cc3[N+](=O)[O-])c3ccccc3c2=O)c(C)c1 | -9% | ? | -7 | 13µM*
CCCc1cc(-c2[nH]ncc2-c2ccc3c(c2)OCCCO3)c(O)cc1O | ? | 10µM*[quencher] | 2 | ?
COc1ccc2c(c1)n([O-])c1c([n+]2=O)CCC1 | 9% | -12% | -11 | -16%
Cc1ccc(CNC(=O)c2ccc3c(c2)N(Cc2ccccc2F)C(=O)c2ccccc2S3(=O)=O)cc1 | ? | -22% | · | 3%
OCC(O)C(O)C(O)C(O)C1NCCS1 (stereo not drawn) | ? | -15% | 1 | 20µM*
CO/N=C1\CN(c2nc3c(cc2F)c(=O)c(C(=O)O)cn3C2CC2)CC1CN (stereo not drawn) | -4% | -4% | -1 | -1%
COc1cc(CNC(=O)c2sc3ncccc3c2-n2cccc2)cc(OC)c1OC | -4% | -18% | · | -8%
Cc1nnc(SCc2cccc3ccccc23)s1 | 7% | -5% | 5 | -1%
Oc1cccc(/C=N/N(Cc2ccccc2)c2ccccc2)c1 | ? | 13µM*[quencher] | -4 | ?
Cc1ccc(/C=N/c2sc3c(c2C#N)CCC3)s1 | -4% | -25% | -2 | 2µM*
Cc1ccc(C)n1-c1ccc(N(C)C)cc1 | ? | ? | -30* | 13µM*
Nc1nc(-c2c[nH]c3ccccc23)cs1 | ? | 16µM*[quencher] | -9 | 16µM*
CCN(CC)CCNC(=O)c1ccc(NC(=O)c2cn(-c3ccccc3)nc2-c2cccs2)cc1 | 10µM* | ? | -2 | 1%
Cc1ccc(C(=O)N2CCN(c3ccc([N+](=O)[O-])c(NCc4cccnc4)c3)CC2)cc1 | 10% | -8% | 4 | 13µM*
O=C1N=C(N2CCOCC2)S/C1=C\c1ccccc1OS(=O)(=O)c1ccccc1 | 6% | -1% | 1 | 2%
SMILES | Tau fibril FP | Tau fluor counter | Coupling enz | Tau fibril ThT
CCOC(=O)Oc1c(OC)cc(C(=O)O[C@H]2C[C@H]3CN4CCc5c([nH]c6cc(OC)ccc56)[C@@H]4C[C@H]3[C@@H](C(=O)OC)[C@@H]2OC)cc1OC | · | · | -4 | ·
COC(=O)/C=C/c1ccc2c(c1)OCO2 | -2% | 3% | 0 | -3%
O=C(CSc1nc(-c2ccccc2)[nH]c1-c1ccc(F)cc1)NC1CCCC1 | 11% | 28µM*[quencher] | · | -14%
Cc1ccc(-c2nc(SCC(=O)NCC3CCCO3)c(-c3ccccc3)[nH]2)cc1 (stereo not drawn) | 9% | ? | -11 | -18%
NC(=O)N/N=C/c1cn(-c2ccccc2)nc1-c1cccs1 | -12% | -25% | 0 | 16%
COc1cc(/C=C2/C(=O)NN(c3ccc(C)c(Cl)c3)C2=O)cc([N+](=O)[O-])c1O | · | · | 2 | ·
N#CC1=C(N)Oc2n[nH]c(-c3cccnc3)c2C1c1ccc([N+](=O)[O-])o1 (stereo not drawn) | ? | ? | 1 | 13µM*
CCc1cc2c(nc1CC)CCN(CC/C(C)=N/OCC[C@@H]1C=C[C@H](OC(C)=O)[C@H](COC(C)=O)O1)C2 | -8%[11.6 µM] | -11%[11.6 µM] | 5 | -10%[11.5 µM]
CN1CCc2c(sc(/N=C/c3c[nH]c4ccccc34)c2C#N)C1 | ? | ? | -30 | 14µM*
Cc1c(CN(C)C)c2c(n1Cc1ccccc1)C(=O)c1ccc(Br)cc1-2 | 13% | ? | 1 | 16µM*
COC(=O)c1c(NC(=O)C2SC(=NC3CCCCC3)C(C(N)=O)=C2N)sc2c1CCCC2 (stereo not drawn) | ? | 16µM*[quencher] | -1 | ?
O=C(O[C@@H]1OC2COC(=O)c3cc(O)c(O)c(O)c3-c3c(cc(O)c(O)c3O)C(=O)O[C@@H]([C@H]1O)[C@@H]2O)c1cc(O)c(O)c(O)c1 | ? | 13µM*[quencher] | -18 | 7.9µM*
CC(C)CCNC(=O)c1ccc2c(c1)N(Cc1cccc(Cl)c1)C(=O)c1ccccc1S2 | -8% | -8% | · | 1%
C/C(=N\Nc1ccc([N+](=O)[O-])cc1)c1ccc(-n2nncc2C)cc1 | ? | 16µM*[quencher] | 0 | 7.1µM*
CC(C)c1cc2c(c(O)c1O)[C@@]13CCCC(C)(C)C1CC2OC3=O (stereo partly drawn) | · | · | -30* | ·
COc1cc(/C=N/Nc2nc3ccccc3[nH]2)cc(OC)c1O | ? | 16µM*[quencher] | 1 | 11µM*
CCN(CCCNC(=O)c1cc2cc3cc(C)ccc3nc2s1)c1cccc(C)c1 | 10% | 7.9µM*[quencher] | · | ?
COc1ccc(OC)c(S(=O)(=O)Nc2cccc(-c3ccc(N4CCCCC4)nn3)c2)c1 | ? | -18% | · | ?
O=C(COc1ccccc1F)Nc1ccccc1OCc1cc(=O)n2ccccc2n1 | 1% | 6% | · | 5%
Cc1ccc(C(=O)NC2(O)C(=O)c3ccccc3C2=O)cc1C | 4µM* | -11% | -19 | ·
COC(=O)C1=C(C)NC(=O)/C1=C\c1cc(C)n(-c2ccc(F)cc2)c1C | 1% | ? | -15 | 16µM*
CC(=O)N(c1ccc2oc(=O)sc2c1)S(=O)(=O)c1ccccc1 | -11% | -16% | 3 | ?
Cc1ccc(-n2ncc3c(N4CCC(C)CC4)ncnc32)cc1C | 8% | -7% | · | -14%
COc1ccc(NC(=O)Nc2cccs2)cc1Cl | ? | 10µM*[quencher] | -3 | ?
CCOC(=O)c1cnc2c(C)cccc2c1Nc1ccc(N2CCOCC2)cc1 | ? | ? | -1 | 22µM*
C[C@@H]1Cc2c(O)c(O)cc(O)c2C(=O)O1 | 25µM* | -21% | -3 | 32µM*
Cc1[nH]c2ccccc2c1CCN(Cc1cccnc1)C(=S)Nc1ccc(F)cc1 | 13% | ? | 0 | -11%
O=C(CN1C(=O)C2(SCC(=O)N2c2ccc(F)cc2)c2ccccc21)NC1CCCCC1 (stereo not drawn) | 4% | 3% | · | 6%
CC1(C)CCCN(C(=O)c2ccc3c(c2NCCO)C(=O)c2ccccc2C3=O)C1 | 18% | ? | -2 | 14µM*
